In PubChem BioAssay (NCATS):
Results filed as inconclusive are left out. Calls of active or inactive are those of the source. Calls come from the whole dose curve; as a rule, active = well fitted curve in the direction sought with a large enough effect; inconclusive = small, poorly fitted or top-dose-only effect, or another doubt; inactive = no such curve, though single readings can be large; an effect the other way counts as inactive or inconclusive.

Columns and labels:
[1] = qHTS of pediatric cancer cell lines to identify multiple opportunities for drug repurposing: Primary screen for NB1643 cells (AID 1347099); note: nearly all actives have a fitted effect of over 50% in size
Procedure, shortened: (§1)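 Following a 5-hour attachment period, cells at 500-1,000/well received compounds and were cultured for 48 hours. CellTiter-Glo was added and luminescence read to estimate viable, metabolically active cells.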

[2] = qHTS of pediatric cancer cell lines to identify multiple opportunities for drug repurposing: Primary screen for BT-12 cells (AID 1347101); note: nearly all actives have a fitted effect of over 25% in size
Procedure, shortened: (§2)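 Cells (500-1,000/well) rested 5 h, then received compounds for 48 h; metabolically active cells were measured by CellTiter-Glo luminescence. Final concentrations spanned up to 46 µM (MIPE, 11-point) or 0.59 nM-46 µM (NPC, 8-point) in primary screens, 11-point in follow-ups.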

[3] = qHTS of pediatric cancer cell lines to identify multiple opportunities for drug repurposing: Primary screen for Rh18 cells (AID 1347102); note: nearly all actives have a fitted effect of over 65% in size
Procedure, shortened: (§3)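 Cells (500-1,000/well) in growth media were settled 5 h at 37 degrees C, then given compounds for 48 h. Viability was read as CellTiter-Glo luminescence. Primary runs used MIPE at 11 points (0.78 nM-46 µM) and NPC at 8 points (0.59 nM-46 µM); follow-ups used 11 points.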

[4] = qHTS of pediatric cancer cell lines to identify multiple opportunities for drug repurposing: Primary screen for OHS-50 cells (AID 1347103); note: nearly all actives have a fitted effect of over 40% in size
Procedure, shortened: as §2

[5] = qHTS of pediatric cancer cell lines to identify multiple opportunities for drug repurposing: Primary screen for MG 63 (6-TG R) cells (AID 1347105); note: nearly all actives have a fitted effect of over 50% in size
Procedure, shortened: as §1

[6] = qHTS of pediatric cancer cell lines to identify multiple opportunities for drug repurposing: Primary screen for control Hh wild type fibroblast cells (AID 1347106);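 note: series mostly up to about 46 µM; a drop in luminescence marks cytotoxicity and a rise apparent proliferation; nearly all actives have a fitted effect of over 55% in size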
Procedure, shortened: as §3

[7] = qHTS of pediatric cancer cell lines to identify multiple opportunities for drug repurposing: Primary screen for Rh30 cells (AID 1347107); note: series mostly up to about 46 µM; nearly all actives have a fitted effect of over 75% in size
Procedure, shortened: as §3

[8] = qHTS of pediatric cancer cell lines to identify multiple opportunities for drug repurposing: Primary screen for Rh41 cells (AID 1347108);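 note: series mostly up to about 46 µM; luminescence drop marks cytotoxic hits; nearly all actives have a fitted effect of over 70% in size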
Procedure, shortened: as §1

[9] = qHTS of pediatric cancer cell lines to identify multiple opportunities for drug repurposing: Primary screen for RD cells (AID 1347104); note: nearly all actives have a fitted effect of over 55% in size
Procedure, shortened: as §1

[10] = qHTS of pediatric cancer cell lines to identify multiple opportunities for drug repurposing: Primary screen for LAN-5 cells (AID 1347100)
Procedure, shortened: as §3

Measured: Potency

C=CCOc1ccccc1OCC(O)CNC(C)C (stereo not given)
not listed: [9] | [10]
inactive: all other assays above

CC(=O)OC[C@H]1O[C@@](COC(C)=O)(O[C@H]2O[C@H](COC(C)=O)[C@@H](OC(C)=O)[C@H](OC(C)=O)[C@H]2OC(C)=O)[C@@H](OC(C)=O)[C@@H]1OC(C)=O
not listed: [9] | [10]
inactive: all other assays above

Cc1cc(-n2nc3ccc(Cl)cc3n2)c(O)c(C(C)(C)C)c1
not listed: [4] | [10]
inactive: all other assays above

C[C@@H](c1ncncc1F)C(O)(Cn1cncn1)c1ccc(F)cc1F (stereo not given in full)
not listed: [10]
inactive: all other assays above

Nc1ncnc(Nc2ccccc2)n1
not listed: [10]
inactive: all other assays above

CC(=O)Nc1ccccc1
not listed: [3] | [10]
inactive: all other assays above

O=C(CN1CCNCC1)NC1CCCCC1
not listed: [3] | [10]
inactive: all other assays above

CC1CC(OC(=O)c2ccccc2O)CC(C)(C)C1 (stereo not given)
not listed: [9] | [10]
inactive: all other assays above

NC(N)=NS(=O)(=O)c1ccc(N)cc1
not listed: [3] | [10]
inactive: all other assays above

C=CCNC(N)=S
not listed: [10]
inactive: all other assays above

Cc1c(C)c2c(c(C)c1OC(=O)c1cccnc1)CC[C@@](C)(CCC[C@H](C)CCC[C@H](C)CCCC(C)C)O2
not listed: [9] | [10]
inactive: all other assays above

CCCCCCCCCCCCCCCCC(C(=O)O)C(O)(CC(=O)O)C(=O)O (stereo not given)
not listed: [10]
inactive: all other assays above

CC(=O)N1C[C@H](O)C[C@H]1C(=O)O
not listed: [10]
inactive: all other assays above

O=C(O)Cn1c(C(=O)Nc2nc(-c3ccccc3Cl)cs2)cc2ccccc21
not listed: [3] | [10]
inactive: all other assays above

CC(C)CCCC(C)CCCC(C)CCCCC(C)CCCC(C)CCCC(C)C (stereo not given)
not listed: [4] | [10]
inactive: all other assays above

O=C(O)C(S)C(S)C(=O)O (stereo not given)
not listed: [10]
inactive: all other assays above

Cc1ccsc1/C=C/C1=NCCCN1C
not listed: [10]
inactive: all other assays above

c1ccc2[nH]ccc2c1
not listed: [3] | [9] | [10]
inactive: all other assays above

O=C(O)[C@@H]1[C@H]2C[C@H]3c4[nH]c5ccccc5c4CCN3C[C@@H]2CC[C@@H]1O
not listed: [4] | [9] | [10]
inactive: all other assays above

Cc1cccc(Nc2ccccc2C(=O)O)c1C
not listed: [10]
inactive: all other assays above

C[C@@H](N)C(=O)O
not listed: [1]
inactive: all other assays above

COc1ccc(NS(=O)(=O)c2ccc(N)cc2)nn1
not listed: [4] | [10]
inactive: all other assays above

Cc1cc(C)c(NC(=O)CN(CC(=O)O)CC(=O)O)c(C)c1Br
not listed: [9] | [10]
inactive: all other assays above

CC(=O)N(CC(O)CN(C(C)=O)c1c(I)c(C(=O)NCC(O)CO)c(I)c(C(=O)NCC(O)CO)c1I)c1c(I)c(C(=O)NCC(O)CO)c(I)c(C(=O)NCC(O)CO)c1I (stereo not given)
not listed: [3] | [9] | [10]
inactive: all other assays above

O=C(O)c1ccccc1OP(=O)(O)O
not listed: [10]
inactive: all other assays above

CC(=O)SC[C@@H](Cc1ccccc1)C(=O)NCC(=O)OCc1ccccc1
not listed: [10]
inactive: all other assays above

C=CCSCC1Nc2cc(Cl)c(S(N)(=O)=O)cc2S(=O)(=O)N1 (stereo not given)
not listed: [3] | [10]
inactive: all other assays above

Cn1c(=O)c2c(ncn2CCO)n(C)c1=O
not listed: [3] | [9] | [10]
inactive: all other assays above

O=C(O)c1ccc[n+]([O-])c1
not listed: [10]
inactive: all other assays above

CC(C)=CCC/C(C)=C/CO
not listed: [9] | [10]
inactive: all other assays above

O=C(NCN1CCOCC1)c1cnccn1
not listed: [10]
inactive: all other assays above

CC(=O)OCC(=O)[C@@]1(O)CC[C@H]2[C@@H]3CCC4=CC(=O)C=C[C@]4(C)[C@@]3(F)[C@@H](O)C[C@@]21C
not listed: [10]
inactive: all other assays above

NCc1ccc(S(N)(=O)=O)cc1
not listed: [4] | [10]
inactive: all other assays above

Cc1c(N(C)C)c(=O)n(-c2ccccc2)n1C
not listed: [9] | [10]
inactive: all other assays above

COc1ccccc1OC(=O)Oc1ccccc1OC
not listed: [10]
inactive: all other assays above

CC(C(=O)O)c1ccc2c(c1)Cc1cccnc1O2 (stereo not given)
not listed: [10]
inactive: all other assays above
